Experimental data reported in PubChem BioAssay (NCATS).
Results filed as inconclusive are left out. Activity calls are given as the source filed them. Calls come from the whole dose curve; as a rule, active = well fitted cell-killing curve with a large enough effect; inconclusive = small, poorly fitted or top-dose-only effect; inactive = no such curve, though single readings can be large or run the other way.

assay: qHTS of pediatric cancer cell lines to identify multiple opportunities for drug repurposing: Primary screen for LAN-5 cells (AID 1347100); details: LAN-5 neuroblastoma viability, CellTiter-Glo luminescence, 48 h; series mostly up to 46 µM; activity change, negative = cytotoxic: at the top concentration;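 for activity change, negative = cytotoxic: plate controls were DMSO neutral control for no effect and bortezomib positive control for full effect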
Procedure, shortened: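 Viability after 48 h compound treatment at 37C, 500-1,000 cells/well, read as ATP luminescence with CellTiter-Glo. Primary screens used 11-point (MIPE, 0.78 nM-46 µM) or 8-point (NPC, 0.59 nM-46 µM) final concentrations; follow-up screens used 11-point dilutions.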
Potency is the fitted concentration of half-maximal effect.

Compound | Potency | activity change, negative = cytotoxic
C[C@H]1O[C@@H](O[C@H]2[C@@H](O)C[C@H](O[C@H]3[C@@H](O)C[C@H](O[C@H]4CC[C@@]5(C)[C@H](CC[C@@H]6[C@@H]5CC[C@]5(C)[C@@H](C7=CC(=O)OC7)CC[C@]65O)C4)O[C@@H]3C)O[C@@H]2C)C[C@H](O)[C@@H]1O | 47.3 nM (active) | –
CC(C)CC(N(C)C)C1(c2ccc(Cl)cc2)CCC1 (centres undefined) | inactive | –
CCC(=O)C(CC(C)N(C)C)(c1ccccc1)c1ccccc1 (centres undefined) | – | -18.2% [at 92.7 µM] (inactive)
Cc1sc2c(c1C)C(c1ccc(Cl)cc1)=N[C@@H](CC(=O)OC(C)(C)C)c1nnc(C)n1-2 | 590 nM (active) | –
C[C@@H]1[C@@H](CC(C[C@H]2O[C@@H]3O[C@]4(C)CC[C@@H]5[C@H](C)CC[C@@H]([C@H]2C)[C@@]35OO4)C[S+](=O)([O-])c2ccc(COC(=O)N(C)C)cc2)O[C@@H]2O[C@]3(C)CC[C@H]4[C@H](C)CC[C@@H]1[C@@]24OO3 (some centres undefined) | 662 nM (active) | –
CCN(CC)CCN1C(=O)CN=C(c2ccccc2F)c2cc(Cl)ccc21 | – | -10.9% (inactive)
CNC(=O)N1N=C(c2ccc(N)cc2)c2cc3c(cc2CC1C)OCO3 (centres undefined) | 5900 nM (active) | –
CN(C)CCN(C)CCc1ccc(Cl)c(Cl)c1 | – | -3.54% (inactive)
C[C@@H]1[C@@H](C(=O)C[C@H]2O[C@@H]3O[C@]4(C)CC[C@@H]5[C@H](C)CC[C@@H]([C@H]2C)[C@@]35OO4)O[C@@H]2O[C@]3(C)CC[C@H]4[C@H](C)CC[C@@H]1[C@@]24OO3 | 16600 nM (active) | –
